From PMC4336329 (PLoS ONE, 2015)
Hit rate of the full screen: of about 310,000 compounds, about 14,000 (4.5%) showed an effect of 50% or more. The effect is printed as a negative number. The sample holds strong results, similar compounds and a random draw of the others, so the mix is not that of the screen.

Each molecule was assayed against human ether-à-go-go-related gene (hERG) potassium channel (human, UniProt Q12809) (assay: primary screen, population patch clamp on CHO cells stably expressing hERG; higher = less effect of the substance).
human ether-à-go-go-related gene (hERG) potassium channel, sequence (Q12809 whole entry, looked up): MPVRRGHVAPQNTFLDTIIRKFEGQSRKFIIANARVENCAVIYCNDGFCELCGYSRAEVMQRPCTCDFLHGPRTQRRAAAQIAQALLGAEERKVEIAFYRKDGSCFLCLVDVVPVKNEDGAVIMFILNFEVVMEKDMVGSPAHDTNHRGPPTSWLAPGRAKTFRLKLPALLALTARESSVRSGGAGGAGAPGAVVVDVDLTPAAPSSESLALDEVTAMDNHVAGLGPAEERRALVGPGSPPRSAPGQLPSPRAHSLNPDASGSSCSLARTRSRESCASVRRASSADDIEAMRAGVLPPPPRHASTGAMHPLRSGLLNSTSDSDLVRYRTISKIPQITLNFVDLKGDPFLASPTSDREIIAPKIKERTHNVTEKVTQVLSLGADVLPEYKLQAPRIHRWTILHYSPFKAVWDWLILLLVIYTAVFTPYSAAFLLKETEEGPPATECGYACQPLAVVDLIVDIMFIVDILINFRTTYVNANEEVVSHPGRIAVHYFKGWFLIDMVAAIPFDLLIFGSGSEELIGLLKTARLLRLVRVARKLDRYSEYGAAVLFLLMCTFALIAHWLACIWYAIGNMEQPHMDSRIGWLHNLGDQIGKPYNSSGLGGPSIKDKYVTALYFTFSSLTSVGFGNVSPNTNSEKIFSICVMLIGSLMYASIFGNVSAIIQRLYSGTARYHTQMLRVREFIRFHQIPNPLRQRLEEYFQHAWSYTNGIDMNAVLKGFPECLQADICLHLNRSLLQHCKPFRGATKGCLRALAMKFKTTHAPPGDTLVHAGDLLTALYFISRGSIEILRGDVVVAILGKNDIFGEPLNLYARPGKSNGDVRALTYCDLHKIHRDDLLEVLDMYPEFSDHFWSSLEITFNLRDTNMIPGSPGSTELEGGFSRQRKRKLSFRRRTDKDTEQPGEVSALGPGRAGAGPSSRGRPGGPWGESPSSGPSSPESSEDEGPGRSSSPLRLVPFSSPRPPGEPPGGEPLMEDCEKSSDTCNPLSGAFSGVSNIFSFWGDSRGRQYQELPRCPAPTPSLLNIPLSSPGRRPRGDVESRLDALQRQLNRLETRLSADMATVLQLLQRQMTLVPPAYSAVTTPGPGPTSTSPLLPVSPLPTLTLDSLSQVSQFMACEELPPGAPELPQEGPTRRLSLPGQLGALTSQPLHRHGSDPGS
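Further: peak tail current of the secondary pulse compared with the same well before compound.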

| Structure (SMILES) | hERG current change (%, negative = inhibition) at 10uM |
| --- | --- |
| C[C@@H](C(=O)Nc1ccc2ccccc2c1)[C@H]1C[C@]1(C)[C@H](NC(=O)c1cnccn1)c1ccccc1 | -4.43% |
| O=C(/C=C/c1ccc([N+](=O)[O-])cc1)N1CCN(S(=O)(=O)c2ccccc2)CC1 | -34.1% |
| COc1ccc(-c2[nH]ncc2CN2CCC(OCc3ccccn3)CC2)c(F)c1 | -31.1% |
| CC(C)(C)C(=O)Nc1cc(NC(=O)C(C)(C)C)cc(C(=O)NNC(=O)c2ccncc2)c1 | 16.5% |
| CCOC(=O)N1CCN(C(=O)c2ccc(NS(=O)(=O)c3ccc(F)cc3)cc2)CC1 | -1.81% |
| Cc1ccc(CNC(=O)C2C3C=CC(C3)C2C(=O)O)cc1 (stereo not shown) | -3.26% |
| CCCNC(=S)N1CCC(C(=O)c2ccc(F)cc2)CC1 | -8.84% |
| O=C(c1cc(Cl)ccc1[N+](=O)[O-])n1cnc2ccccc21 | -11.9% |
| CN(C)CCCNCC(=O)Nc1ccc(Cl)cc1C(=O)c1ccccc1.O=C(O)C(=O)O | -69% |
| COc1cc(OC)cc(C(=O)Nc2cccc(-c3ccc(N4CCOCC4)nn3)c2)c1 | 14.5% |
| Cc1nc(SCC(=O)O)c(C#N)c2c1CCCC2 | -10.9% |
| Cc1nn2c(NCc3ccccn3)c3c(nc2c1-c1ccccc1)CCC3 | -51% |
| CCN1CCc2c(OCC(=O)Nc3ccc4c(c3)OCCO4)cccc2C1=O | 5.28% |
| Cc1cccc(N2CCN(C(=O)c3ccc(CS(=O)Cc4ccc(Cl)cc4)o3)CC2)c1C (stereo not shown) | -57% |
| COC(=O)[C@H](CCSC)NC(=O)c1cc2c(cn1)[nH]c1ccccc12 | 0.117% |
| CC1CCCN(C(=O)C2CCCN(S(=O)(=O)c3cccc4nsnc34)C2)C1 (stereo not shown) | 2.02% |
| CC(C(=O)OCC(=O)Nc1cccc(S(=O)(=O)N(C)C)c1)N1C(=O)c2ccccc2C1=O (stereo not shown) | -82.8% |
| O=S(=O)(CCN1CCOCC1)c1ccccc1 | 8.81% |
| CCn1cc(C(=O)N(C)Cc2ccc(OC(F)F)cc2)c(=O)c2ccc(C)nc21 | -65.1% |
| Cc1cccc(CNc2ncc(-c3cccc([N+](=O)[O-])c3)n2C)c1.O=C(O)C(=O)O | -71.1% |
| Cc1cccc(-c2nn(-c3ccccc3)cc2C(=O)N2CCN(C3CCS(=O)(=O)C3)CC2)c1 (stereo not shown) | -36.6% |
| COc1ccc(-c2csc(N3CCC(c4ccccc4)CC3)n2)cc1 | 23.2% |
| Cc1ccccc1-c1nc2cc(N)ccc2o1 | -15.6% |
| CC(C)C(C(=O)Nc1ccc(S(=O)(=O)N2CCOCC2)cc1)N1C(=O)c2ccccc2C1=O (stereo not shown) | -16.2% |
| C=CCc1cccc(CNc2cnc3ccccc3c2)c1O | -4.21% |
| CN1C[C@@H]2C(c3ccc(Cl)nc3)C3(c4ccccc4)CC2(C3)[C@H]1c1ccccc1 (stereo partly shown) | -43.1% |

| Structure (SMILES) | hERG current change (%, negative = inhibition) at 10uM |
| --- | --- |
| O=C(c1ccccc1CCc1ccccc1)N1CCCC1 | 9.12% |
| CN(C)c1ccc(CNCCC(Cc2ccccc2)c2ccco2)cc1 (stereo not shown) | -52.3% |
| COc1ccccc1Cc1nc(-c2cccnc2)no1 | 14.8% |
| CCOC(=O)C1(CC2CC2)CCN(S(=O)(=O)/C=C/c2ccccc2)CC1 | -18.4% |
| CCOc1ccc(C(=O)NCCCN(CC)CC)cc1 | -51.8% |
| CC(CCc1ccccc1)NC(=O)COC(=O)CC1CC2CCC1C2 (stereo not shown) | -6.07% |
| Cc1ccc(S(=O)(=O)N(C)c2ccc(OC(C)C(=O)N3CCCC3)cc2)cc1C (stereo not shown) | -37.6% |
| O=C(CSCc1ccccc1)Nc1ccccc1 | 8.79% |
| CS(=O)(=O)c1ccc2nc(NC(=O)c3ccc(Cl)cc3)sc2c1 | 6.42% |
| CCN(CC(=O)Nc1ccccc1OC)CC(=O)Nc1ccccc1C(F)(F)F | -5.29% |
| CCCCOc1ccc(OCCCN2CCOCC2)cc1.Cl | -23.1% |
| O=C(Cc1ccccc1)N[C@@H](Cc1ccccc1)C(=O)O | 7.29% |
| COc1ccc(/C=N/NC(=O)c2ccc(C)cc2)cc1CN1CCN(c2ccc(F)cc2)CC1 | -69.8% |
| COc1ccc(NC(=O)Cn2c(=O)oc3cc(S(=O)(=O)N4CCCC4)ccc32)c(OC)c1 | 7.38% |
| O=c1[nH]nc(Cc2ccc3ccccc3n2)c2ccccc12 | 1.36% |
| COc1ncnc(-c2ccccc2)c1-c1ccccc1 | 1.86% |
| CSCCC(NS(=O)(=O)c1cc(C(=O)O)ccc1Cl)C(=O)O (stereo not shown) | 45% |
| CCOc1nc(Nc2cc(Cl)ccc2OC)nc(OCC)n1 | 19.7% |
| COc1ccc(CNCc2c(C(=O)N(C)C)nc3ccc(Cl)cn23)c(OC)c1 | -11.1% |
| Cn1c(SCC(=O)c2ccccc2)nnc1-c1ccc(O)cc1 | -11.2% |
| COc1ccc(-n2c(SCC3CNC(=O)O3)nnc2-c2ccc(Cl)cc2)cc1 (stereo not shown) | -54.8% |
| O=C(CNC(=O)c1ccccc1)OCC(=O)c1ccc(Cl)s1 | 0.566% |
| CCCCN1C(=O)/C(=C2/Sc3ccc(OC)cc3N2CC)SC1=S | 25.5% |
| Cl.OC(COCc1ccc(Cl)cc1)CN1CCCCC1 (stereo not shown) | -35.8% |
| COc1cccc(OC)c1OCCCCN1CCC(Cc2ccccc2)CC1.O=C(O)C(=O)O | -81.9% |
| CCNS(=O)(=O)c1ccc(CCC(=O)NCc2ccc(C)cc2)cc1 | -53.1% |
